system: TRPM6; settings: concentration: 1 μM,replicates: in singlicate; n = 1
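Note: KINOMEscan kinase panel screen.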

Compound | %Inh [%]
CS(=O)(=O)Nc1ccc(-c2ccnc3[nH]ccc23)cc1 [GSK993273] | 27
O=C(NCC1CC1)c1ccc(-c2cc(C(=O)NC3CC3)ccc2F)cc1 [GW810445] | 0
Cc1cccc2c(-c3ccncc3)c(-c3ccc(F)cc3)nn12.Cl [GW461487] | 0
Cn1ccc2ncnc(Oc3ccc(NC(=O)Nc4cnn(C(C)(C)C)c4)c(Cl)c3)c21 | 0
Cn1cc(-c2cccc3c(N)c(C(N)=O)nnc23)cn1 | 35
C[C@@H]1CCN(C(=O)N2CCCC2)C[C@@H]1N(C)c1ncnc2[nH]ccc12 | 4
Cl.Nc1n[nH]c2cc(-c3ccccn3)ccc12 [GSK2189892] | 0
Cl.c1ccc(Oc2ccc(Nc3ccnc4cc(-c5ccc(CN6CCNCC6)o5)ccc34)cc2)nc1 [GW567142] | 50
CCNCC(Cc1ccccc1)NC(=O)c1cc(Br)c(-c2ccnc3[nH]ccc23)s1.Cl.Cl (stereo not shown) [GSK1383280] | 8
Cc1ccc(Nc2ccnc(Nc3ccc4c(c3)CS(=O)(=O)C4)n2)cc1O.Cl [GW579362] | 25
COc1cccc(C2=C(Nc3cccc(Cl)c3)C(=O)NC2=O)c1 [SB-341556] | 0
CCN1CCN(CCCC(=O)Nc2n[nH]c3nc(-c4ccc(O)cc4)c(Br)cc23)CC1 [SB-731579] | 0
CSc1nccc(-c2c(-c3ccc(F)cc3)ncn2CCCN2CCOCC2)n1.Cl [SB-217146] | 10
COc1cc2nccc(Nc3ccc(Oc4ccccc4)cc3)c2cc1OC.Cl [GI261656] | 58
CS(=O)c1ccc(-c2coc3ccc(-c4n[nH]c(=O)o4)cc23)cc1 (stereo not shown) | 0
Cn1ccc2ncnc(Oc3ccc(NC(=O)Nc4ccnc(C(F)(F)F)c4)c(Cl)c3)c21 | 0
CN1CCN(CCCNc2nccc(-c3c(-c4ccc(F)cc4)nn4cc(C(N)=O)ccc34)n2)CC1 [GW622475] | 23
O=C(NOCC1CC1)c1cc(Br)c(F)c(F)c1Nc1ccc(I)cc1Cl | 0
COc1cccc(CNC(=O)NC2CCN(c3ccnc(Nc4cc(OC)c(OC)c(OC)c4)n3)C2)c1 (stereo not shown) [GSK1379765] | 0

Compound | %Inh [%]
COc1cc(Nc2nccc(N3CCC(NC(=O)c4cccc(C#N)c4)C3)n2)cc(OC)c1OC (stereo not shown) [GSK1379751] | 0
COC(=O)c1cccc(NC(=O)NC2CCN(c3ccnc(NCc4ccc(F)cc4)n3)CC2)c1 [GSK1379860] | 0
Cn1ccc2ncnc(Oc3ccc(NC(=O)Nc4cc(C(C)(C)C)on4)c(Cl)c3)c21 | 0
O=C1NCCc2[nH]c(-c3ccncc3)cc21 | 0
Nc1nccc(-c2ccc3c(N)n[nH]c3c2)n1 [GSK1034945] | 26
CC(=O)Nc1ccc(-c2cc3ncnc(SCC(=O)O)c3s2)cc1 | 23
NC(=O)c1ccc(-c2cc3ncnc(SCC(=O)O)c3s2)cc1 | 0
Cc1cccc(-c2nc(Nc3ccncc3)c3sccc3n2)n1 [GW869641] | 38
Cn1ccc2ncnc(Oc3ccc(NC(=O)Nc4cncc(C(F)(F)F)c4)c(Cl)c3)c21 | 0
OCCn1cc(-c2cnc3nnn(Cc4ccc5ncccc5c4)c3n2)cn1 | 0
C[C@@H]1CNc2c(sc3ccc4nc(-c5ccc(O)cc5)ccc4c23)C(=O)N1 | 0
FC(F)(F)c1cc(Br)cc(Nc2nccc(-c3cnn4ncccc34)n2)c1 [GW810578] | 0
NC(=O)Nc1sc(-c2ccc(F)cc2)cc1C(N)=O [GW789449] | 1
c1ccc(Oc2ccc(Nc3ccnc4ccc(-c5ccccn5)cc34)cc2)cc1 [GW407034] | 27
CCn1c(-c2nonc2N)nc2cncc(CNC3CCNCC3)c21.Cl [SB-747651] | 21
CN(c1ccccc1CNc1nc(Nc2ccc3c(c2)CC(=O)N3)ncc1C(F)(F)F)S(C)(=O)=O | 0
Cc1ccc(C(=O)Nc2ccc(Oc3ccc4nc(NC(=O)C5CC5)cn4c3)c(F)c2)c(=O)n1-c1ccccc1 | 0
C[C@@H](Oc1cc(-n2cnc3ccc(-c4ccncc4)cc32)sc1C(N)=O)c1ccccc1Cl [GSK483724] | 34
